Some test systems named below: CSNK1G1; CSNK1G2; CSNK1G3; CSNK2A1; CSNK2A2; DAPK1; DAPK2; DAPK3; DDR1; DDR2; DMPK; DYRK1A.
Holding throughout (details): concentration: 1 μM, replicates: in singlicate; n = 1
The subject of another assay is T1, CTK.
T1 construct: gene MATK

In the next assay the test system is T2, DCAMKL1.
T2 construct: gene DCLK1

The test system of the next assay is T3, DCAMKL2.
T3 construct: gene DCLK2

In a further assay the test system is T4, DCAMKL3.
T4 construct: gene DCLK3

Another assay relates to T5, DLK.
T5 construct: gene MAP3K12

A further assay concerns T6, DMPK2.
T6 construct: gene CDC42BPG

A further assay relates to T7, DRAK1.
T7 construct: gene STK17A

For another assay, the system named is T8, DRAK2.
T8 construct: gene STK17B
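Further: KINOMEscan kinase panel screen.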

On to `Cc1ccccc1CC(=O)N1CCc2cc(-c3cn(C)c4ncnc(N)c34)ccc21` [GSK2603346], for which the “%Inh” value with CSNK1G1 is given as 12%; in the assay on CSNK1G2 it was 5%; in the assay on CSNK1G3, 17%; with CSNK2A1, 30%; in the assay with CSNK2A2, 15%; with CTK, 14%. The “%Inh” value in the assay with DAPK1, in the assay on DAPK2, in the assay on DAPK3, in the assay on DCAMKL1, with DCAMKL2 and with DCAMKL3 was 0% throughout. For the same molecule, the “%Inh” value with DDR1 is 56%; with DDR2, 13%; in the assay on DLK, 4%; in the assay on DMPK2, 74%; in the assay on DMPK, 0%; in the assay on DRAK1 it was 0%. Moreover, the “%Inh” value with DRAK2 was 0%; with DYRK1A, 17%.

Turning to `COc1ccc(NC(=O)c2ccoc2)cc1-c1ccc(C(=O)NCC2CC2)cc1` [GW810437], the “%Inh” value in the assay on CSNK1G1 came out at 0%; with CSNK1G2, 0%; with CSNK1G3, 0%; in the assay with CSNK2A1 it was 0%; in the assay with CSNK2A2, 0%; in the assay with CTK it was 15%. Moreover, the “%Inh” value is listed as 0% in the assay with DAPK1; 17% in the assay on DAPK2; 13% in the assay with DAPK3; 0% in the assay with DCAMKL1; 17% in the assay with DCAMKL2; 12% in the assay with DCAMKL3. Further, the “%Inh” value worked out at 0% with DDR1; 50% in the assay on DDR2; 0% in the assay with DLK; 0% in the assay on DMPK2; 1% in the assay with DMPK; 6% in the assay on DRAK1. Also, the “%Inh” value in the assay with DRAK2 is listed as 7%; with DYRK1A it was 0%.

`CC(=O)Nc1cn2nc(Oc3cccc(NC(=O)c4cccc(C(F)(F)F)c4)c3)ccc2n1`: the “%Inh” value in the assay on CSNK1G1 came to 3%; in the assay on CSNK1G2, 0%; with CSNK1G3, 41%; in the assay on CSNK2A1, 0%; with CSNK2A2 it was 0%; in the assay with CTK, 0%. In addition, the “%Inh” value in the assay with DAPK1 amounted to 0%; with DAPK2, 1%; in the assay with DAPK3, 6%; in the assay with DCAMKL1, 20%; in the assay on DCAMKL2, 24%; in the assay with DCAMKL3 it was 9%. Moreover, the “%Inh” value amounted to 98.3% in the assay on DDR1; 100% in the assay with DDR2; 0% in the assay with DLK; 1% in the assay on DMPK2; 0% in the assay with DMPK; 0% in the assay on DRAK1. In addition, the “%Inh” value with DRAK2 is on record as 11%; with DYRK1A it was 0%.

Take `COc1cccc(C2=C(Nc3cccc(O)c3)C(=O)NC2=O)c1` [SB-390771]: the “%Inh” value with CSNK1G1 was 9%; in the assay on CSNK1G2, 0%; in the assay on CSNK1G3, 15%; with CSNK2A1, 0%; in the assay on CSNK2A2, 8%; with CTK it was 0%. Besides, the “%Inh” value was 14% in the assay on DAPK1; 0% in the assay with DAPK2; 16% in the assay on DAPK3; 21% in the assay on DCAMKL1; 0% in the assay with DCAMKL2; 31% in the assay with DCAMKL3. For the same molecule, the “%Inh” value came out at 0% in the assay on DDR1; 17% in the assay on DDR2; 26% with DLK; 0% in the assay with DMPK2; 0% with DMPK; 0% in the assay on DRAK1. The “%Inh” value with DRAK2 was 0%; in the assay with DYRK1A, 57%.

`COC(=O)Nc1nc2ccc(Oc3ccc(CC(=O)Nc4cc(C(F)(F)F)ccc4F)cc3)cc2[nH]1` [GW680903]: the “%Inh” value turned out to be 0% in the assay with CSNK1G1; 0% with CSNK1G2; 14% in the assay with CSNK1G3; 0% in the assay on CSNK2A1; 0% with CSNK2A2; 0% with CTK. Moreover, the “%Inh” value in the assay with DAPK1 is given as 0%; in the assay on DAPK2, 0%; in the assay on DAPK3 it was 0%; in the assay on DCAMKL1 it was 11%; in the assay with DCAMKL2, 0%; in the assay with DCAMKL3, 0%. For the same molecule, the “%Inh” value in the assay with DDR1 is 100%; in the assay on DDR2, 97.4%; in the assay with DLK it was 30%; with DMPK2 it was 0%; with DMPK, 0%; in the assay on DRAK1, 54%. Further, the figures for the “%Inh” value in the assay on DRAK2 and in the assay with DYRK1A were 0% and 13%, respectively.

The values are drawn from PMC5540273 (PLoS ONE, 2017).
